Potency data for 13 compounds are collected here from PubChem BioAssay (NCATS).

SMILES strings stand for the structures. Inconclusive results are not listed. The source made the active and inactive calls. Calls follow the shape of the dose curve; as a rule, active = well fitted curve in the direction sought with a large enough effect; inconclusive = small, poorly fitted or top-dose-only effect, or another doubt; inactive = no such curve, though single readings can be large; an effect the other way counts as inactive or inconclusive.

Assay [1] can be described thus: qHTS of pediatric cancer cell lines to identify multiple opportunities for drug repurposing: Primary screen for TC32 cells (AID 1347089). Also: nearly all actives have a fitted effect of over 60% in size. The method in brief: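 A viability screen of TC32 cells was run over 48 h, with primary MIPE doses spanning 0.78 nM–46 µM and NPC doses 0.59 nM–46 µM. ATP luminescence (CellTiter-Glo) served as the read-out.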
For orientation: In qHTS, concentration-response curves come from the screen itself.

A short description of assay [2]: qHTS of pediatric cancer cell lines to identify multiple opportunities for drug repurposing: Primary screen for SJ-GBM2 cells (AID 1347091). The method, boiled down: (§1)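 Cell viability, CellTiter-Glo luminescence; 500-1,000 cells/well, 8- or 11-point titration, 48 h compound exposure at 37 degrees C, 5% CO2. Controls: DMSO neutral, bortezomib 2.3 µM final as positive.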

Assay [3] in a line: qHTS of pediatric cancer cell lines to identify multiple opportunities for drug repurposing: Primary screen for A673 cells (AID 1347092). Also: nearly all actives have a fitted effect of over 45% in size. The method, boiled down: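 Titration-based qHTS on A673 cells: MIPE compounds spanned 11 points (0.78 nM to 46 µM final), NPC compounds 8 points (0.59 nM to 46 µM final). Viability after 48 h was measured by ATP luminescence.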
Assay [4] can be described thus: qHTS of pediatric cancer cell lines to identify multiple opportunities for drug repurposing: Primary screen for Saos-2 cells (AID 1347097). Also: nearly all actives have a fitted effect of over 40% in size. The method in brief: (§2)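 Viability was measured as metabolically active cells after 48 hours of treatment, read by CellTiter-Glo luminescence. Compounds were tested at multiple final concentrations, giving concentration-response curves.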

The nature of assay [5]: qHTS of pediatric cancer cell lines to identify multiple opportunities for drug repurposing: Primary screen for SK-N-SH cells (AID 1347098). Also: nearly all actives have a fitted effect of over 65% in size. The method, boiled down:
(§3)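 Cells (500-1,000/well) rested 5 h, then received compounds for 48 h; metabolically active cells were measured by CellTiter-Glo luminescence. Final concentrations spanned up to 46 µM (MIPE, 11-point) or 0.59 nM-46 µM (NPC, 8-point) in primary screens, 11-point in follow-ups.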

Assay [6] in a line: qHTS of pediatric cancer cell lines to identify multiple opportunities for drug repurposing: Primary screen for LAN-5 cells (AID 1347100). The method in brief: as §3
The nature of assay [7]: qHTS of pediatric cancer cell lines to identify multiple opportunities for drug repurposing: Primary screen for BT-12 cells (AID 1347101). Also: nearly all actives have a fitted effect of over 25% in size. The method in brief: as §3
Assay [8] is described as follows: qHTS of pediatric cancer cell lines to identify multiple opportunities for drug repurposing: Primary screen for OHS-50 cells (AID 1347103). Also: nearly all actives have a fitted effect of over 40% in size. The method in brief:
as §3

Assay [9] in a line: qHTS of pediatric cancer cell lines to identify multiple opportunities for drug repurposing: Primary screen for RD cells (AID 1347104). Also: nearly all actives have a fitted effect of over 55% in size. The method in brief: as §2
The nature of assay [10]: qHTS of pediatric cancer cell lines to identify multiple opportunities for drug repurposing: Primary screen for DAOY cells (AID 1347090). Also: nearly all actives have a fitted effect of over 55% in size. The method in brief:
as §1

Assay [11] is described as follows: qHTS of pediatric cancer cell lines to identify multiple opportunities for drug repurposing: Primary screen for SK-N-MC cells (AID 1347093). The method, boiled down:
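Metabolically active cells were quantified by ATP-dependent luminescence (CellTiter-Glo, 15 min at room temperature) following 48 h treatment. Cells had been plated at 500-1,000 per well and settled for 5 h beforehand.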

Assay [12] in a line: qHTS of pediatric cancer cell lines to identify multiple opportunities for drug repurposing: Primary screen for BT-37 cells (AID 1347094). The method in brief:
as §2

Assay [13] is described as follows: qHTS of pediatric cancer cell lines to identify multiple opportunities for drug repurposing: Primary screen for NB-EBc1 cells (AID 1347095). The method in brief:
as §2

Assay [14] in a line: qHTS of pediatric cancer cell lines to identify multiple opportunities for drug repurposing: Primary screen for U-2 OS cells (AID 1347096). Also: nearly all actives have a fitted effect of over 50% in size. The method, boiled down: as §3
Assay [15] can be described thus: qHTS of pediatric cancer cell lines to identify multiple opportunities for drug repurposing: Primary screen for NB1643 cells (AID 1347099). Also: nearly all actives have a fitted effect of over 50% in size. The method in brief:
as §2

A short description of assay [16]: qHTS of pediatric cancer cell lines to identify multiple opportunities for drug repurposing: Primary screen for Rh18 cells (AID 1347102). Also: nearly all actives have a fitted effect of over 65% in size. The method, boiled down: as §3
Potency is read from the fitted curve at half-maximal effect.

For the compound `Cn1cc(-c2[nH]c3cc(NC(=O)[C@H](N)C4CCCCC4)cc4c3c2C=NNC4=O)cn1`, the Potency is 2620 nM (active) in [1]; 590 nM (active) in assay [2]; 5900 nM (active) in [3]; 4690 nM (active) in assay [4]; 19200 nM (active) in assay [5]; 1480 nM (active) in [6]. Besides, the Potency in [8] is 1220 nM (active); in assay [9], 14800 nM (active). Besides, in [7], the Potency entry was “inactive”.

For `O=C(O)c1ccc2cc(-c3ccc(O)c(C45CC6CC(CC(C6)C4)C5)c3)ccc2c1`, the Potency in assay [10] was 469 nM (active); in assay [2] it was 148 nM (active); in [3], 2350 nM (active); in assay [11], 372 nM (active); in assay [12], 863 nM (active); in assay [13], 209 nM (active). Besides, the Potency in assay [4] was 296 nM (active); in assay [5] it was 24100 nM (active); in assay [15] it was 372 nM (active); in assay [6] it was 590 nM (active); in assay [8], 243 nM (active); in assay [9] it was 5260 nM (active). Besides, the Potency entry in assay [14] is “inactive”.

Consider `O=C(NCCS(=O)(=O)c1ccc(C(F)(F)F)cn1)c1ccc(Cl)cc1`, for which the Potency entry in assay [1], in assay [2], in [3], in assay [12], in assay [13] and in assay [14] was “inactive” each time. Also, the Potency result in [4], in assay [15], in assay [6], in [7], in [16] and in assay [8] was “inactive” each time. Further, the Potency result in assay [9] is “inactive”.

For `c1ccc2c(CCNc3ccc(Nc4ccncc4)cc3)c[nH]c2c1`, the Potency in assay [1] was 20800 nM (active); in assay [2], 5900 nM (active); in [3] it was 18700 nM (active); in assay [12] it was 4320 nM (active); in assay [13] it was 2350 nM (active); in assay [4], 14800 nM (active). Also, the Potency in assay [5] is 19200 nM (active); in assay [15] it was 5260 nM (active); in assay [6], 4180 nM (active); in assay [7], 21700 nM (active); in assay [16], 18700 nM (active); in [8], 6850 nM (active). Also, the Potency entry in [14] is “inactive”.

Take `CCS(=O)(=O)c1cccc(-c2cc(C(=O)NC3CCN(C)CC3)c(C)c3[nH]c4ncc(C)cc4c23)c1`: the Potency was 14800 nM (active) in assay [10]; 526 nM (active) in assay [2]; 743 nM (active) in assay [3]; 187 nM (active) in [11]; 3060 nM (active) in [12]; 16600 nM (active) in assay [13]. Besides, the Potency was 14800 nM (active) in assay [14]; 935 nM (active) in assay [4]; 6810 nM (active) in assay [5]; 526 nM (active) in assay [15]; 118 nM (active) in assay [6]; 6110 nM (active) in [7]. Further, the Potency in assay [16] was 1180 nM (active); in assay [8] it was 769 nM (active); in [9], 2640 nM (active).

On to `C[C@]12CC[C@H](O)CC1=CCC1C2CC[C@]2(C)C(n3cnc4ccccc43)=CCC12` (some centres not stated), for which the Potency entry in assay [1], in assay [14], in [7] and in assay [16] was “inactive” throughout. In addition, the figures for the Potency in assay [2] and in assay [3] were 23500 nM (active) and 14800 nM (active), respectively.

In the case of `CC1(C)CC(=O)c2c(C(F)(F)F)nn(-c3ccc(C(N)=O)c(NC4CCC(OC(=O)CN)CC4)c3)c2C1` (configuration not stated), the Potency in assay [1] is 739 nM (active); in assay [2] it was 332 nM (active); in assay [3] it was 235 nM (active); in [11], 166 nM (active); in [4] it was 264 nM (active); in assay [5], 482 nM (active). Besides, the Potency in assay [15] was 235 nM (active); in assay [16], 418 nM (active); in assay [8], 306 nM (active); in [9] it was 187 nM (active).

With `COc1cc2ncn(-c3cc(OCc4ccccc4C(F)(F)F)c(C(N)=O)s3)c2cc1OC`, the Potency is 372 nM (active) in [10]; 662 nM (active) in assay [2]; 469 nM (active) in assay [3]; 469 nM (active) in [11]; 19300 nM (active) in assay [12]; 4690 nM (active) in assay [13]. Besides, the Potency in assay [14] is 23500 nM (active); in [4], 10500 nM (active); in [5], 24100 nM (active); in assay [7] it was 21700 nM (active); in assay [8], 1220 nM (active); in [9], 1660 nM (active).

`CC1(C)O[C@@H]2C[C@@H]3[C@H]4C[C@@H](F)C5=CC(=O)C=C[C@]5(C)[C@@]4(F)[C@@H](O)C[C@]3(C)[C@]2(C(=O)CO)O1`: the Potency entry in assay [1], in [12], in [13], in assay [14], in assay [4] and in assay [5] was “inactive” each time. Moreover, the Potency result in [6], in assay [7], in assay [16] and in [8] was “inactive” each time. For the same compound, the Potency in assay [11] is 9350 nM (active).

For the compound `CC(C)(C)NC(=O)[C@H]1CN(Cc2cccnc2)CCN1C[C@@H](O)C[C@@H](Cc1ccccc1)C(=O)N[C@H]1c2ccccc2C[C@H]1O`, the Potency result in assay [1] and in assay [14] was “inactive” in each case. The Potency in assay [3] is 743 nM (active); in assay [11], 118 nM (active); in assay [4], 18700 nM (active); in [5] it was 15200 nM (active); in [15], 1050 nM (active); in assay [8], 19300 nM (active). Moreover, the Potency in assay [9] was 1480 nM (active).

On to `COC(=O)[C@]12CCC(C)(C)C[C@@H]1[C@@H]1C(=O)C=C3[C@@]4(C)C=C(C#N)C(=O)C(C)(C)[C@@H]4CC[C@@]3(C)[C@]1(C)CC2`, for which the Potency was 590 nM (active) in assay [10]; 235 nM (active) in assay [2]; 372 nM (active) in [3]; 372 nM (active) in assay [11]; 685 nM (active) in assay [12]; 264 nM (active) in [13]. Besides, the Potency in assay [14] was 935 nM (active); in assay [4], 743 nM (active); in assay [5], 1920 nM (active); in assay [15] it was 662 nM (active); in [7] it was 968 nM (active); in assay [16], 935 nM (active). The Potency in assay [8] was 685 nM (active).

For the compound `C[C@@H]1CN(CC(=O)Nc2ccc3c(c2)Cc2cccc(-c4cc(=O)cc(N5CCOCC5)o4)c2S3)C[C@H](C)O1`, the Potency entry in assay [1] was “inactive”. For the same compound, the Potency in [2] was 14800 nM (active); in assay [3], 14800 nM (active); in assay [11], 4180 nM (active); in assay [13] it was 18700 nM (active); in [4] it was 10500 nM (active); in assay [16] it was 18700 nM (active). In addition, the Potency in assay [8] was 21700 nM (active).

As for `CN(C)CC=CC(=O)Nc1cc2c(Nc3ccc(F)c(Cl)c3)ncnc2cc1O[C@H]1CCOC1`, the Potency in [10] is 5900 nM (active); in assay [2], 3720 nM (active); in assay [3] it was 3720 nM (active); in assay [11], 1660 nM (active); in [12], 21700 nM (active); in assay [13], 9350 nM (active). The Potency in assay [14] is 18700 nM (active); in [4] it was 10500 nM (active); in [5] it was 24100 nM (active); in [15] it was 296 nM (active); in assay [6], 7430 nM (active); in [7] it was 21700 nM (active). For the same compound, the Potency in assay [16] was 14800 nM (active); in assay [8], 3060 nM (active); in [9] it was 5900 nM (active).
